Pf growth 48h: P. falciparum growth inhibition at 48 hours (one generation); 310,000 tested, 5.9% active; P. falciparum luciferase growth in erythrocytes, 48 h; Potency, µM (top dose mostly 28.7 µM), inactives show top-dose activity change, negative = inhibition, usual class: inhibitors; note: potency is the fitted concentration of half-maximal effect; % is set by controls: 0 for no effect and ±100 for the full control effect
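Parasite viability was followed by luminescence of a genomically integrated firefly luciferase. Cultures held 0.1% parasitemia at 2% hematocrit (final), incubated under 5% CO2 at 37 C.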
LmPK inh: inhibitors of Leishmania mexicana pyruvate kinase. 290,000 tested, 0.37% active. purified LmPK, Kinase-Glo ATP luminescence, 1 h. Potency, µM (top dose mostly 57.5 µM), for inactives: top-dose activity change, negative = inhibition, usual class: inhibitors. AID 1721; note: potency is the fitted concentration of half-maximal effect; % is set by controls: 0 for no effect and ±100 for the full control effect
Target sequence (Q27686 whole entry, looked up): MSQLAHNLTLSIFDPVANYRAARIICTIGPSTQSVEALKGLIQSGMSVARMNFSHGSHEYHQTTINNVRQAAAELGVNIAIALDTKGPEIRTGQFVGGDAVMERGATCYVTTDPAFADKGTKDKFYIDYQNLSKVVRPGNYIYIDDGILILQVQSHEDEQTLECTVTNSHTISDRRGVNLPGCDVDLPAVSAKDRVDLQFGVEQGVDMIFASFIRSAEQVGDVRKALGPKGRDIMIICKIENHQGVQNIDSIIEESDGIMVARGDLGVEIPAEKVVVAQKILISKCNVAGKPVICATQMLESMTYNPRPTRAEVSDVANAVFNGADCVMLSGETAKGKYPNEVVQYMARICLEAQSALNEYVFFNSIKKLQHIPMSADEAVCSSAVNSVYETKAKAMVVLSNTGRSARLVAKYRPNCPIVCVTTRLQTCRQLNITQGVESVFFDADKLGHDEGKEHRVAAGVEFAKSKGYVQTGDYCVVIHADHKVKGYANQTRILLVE
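Screened at intermediate enzyme activity to detect both inhibitors and activators: LmPK at 0.1 nM, with a 0.5 nM enzyme column as activation reference. PEP 0.5 mM, ADP 0.1 mM; ATP detected by luminescence after 1 h.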
CHX counter: counter-screen for Shiga toxin inhibitors: cycloheximide protein synthesis inhibition; cell reporter, cycloheximide protein synthesis inhibition counterscreen; AID 2314; max response, %; 300,000 tested, 12% active; in the data active = max response mostly above about 13%, no sharp cut-off; inactive = mostly below about 14%; note: read at 38.3 µM for the half of the compounds with a filed dose; 0% is about no effect
Shiga toxin inh: blocks Shiga toxin action in Vero cells | Vero cells, Shiga toxin protein synthesis inhibition reporter | inhibition, % at 38.7 µM | 290,000 tested, 9.2% active | AID 2315; in the data active = inhibition mostly above about 28%, no sharp cut-off; inactive = mostly below about 43%; note: 0% is about no effect
Pf growth 96h: inhibits malaria parasite growth, 96 h. Potency, µM (highest dose often 28.7 µM), inactives show at the top dose activity change, negative = inhibition, most hits filed as inhibitors. AID 504834. P. falciparum luciferase reporter growth, 96 h. 320,000 tested, 6.9% active; note: potency is the fitted concentration of half-maximal effect; % is set by controls: 0 for no effect and ±100 for the full control effect
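Erythrocytes infected with luciferase-expressing P. falciparum were dispensed at 2% hematocrit and 0.05% parasitemia (final), then incubated with compounds 96 hours at 37 C in 5% CO2. Luminescence after detection reagent addition reported growth.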
Active calls of the source: *; i = inactive; ? = inconclusive; · = no result shown. Hits are enriched below; roughly 22% of the tested compounds scored in any of these assays. Unless noted, calls come from the whole dose curve; as a rule, active = well fitted inhibition curve with a large enough effect; inconclusive = small, poorly fitted or top-dose-only effect, or another doubt; inactive = no such curve, though single readings can be large or run the other way.

SMILES	Pf growth 48h	LmPK inh	CHX counter	Shiga toxin inh	Pf growth 96h
Cc1ccc(-c2cc(C(F)F)n3ncc(C(=O)Nc4ccc(S(=O)(=O)Nc5ccccc5C)cc4)c3n2)cc1	1.9µM*	1%	10	-10	15µM*
COC(=O)c1nnn(CC(=O)Nc2cccc(OC)c2)c1C(=O)OC	·	3%	3	-2	·
O=C(/C=C\Nc1ccc(Br)cc1)c1cccnc1	285%	-11%	57*	76*	305%
C=CCn1c(O)c(C=Nc2c(C)n(C)n(-c3ccccc3)c2=O)c(=O)[nH]c1=O	12%	-1%	-2	5	25%
CC(OC(=O)c1cccc(-n2cnnn2)c1)C(=O)Nc1cccc(Cl)c1 (stereo not given)	-14%	·	·	·	7%
CCCCN(C(=O)CSc1cc(C)c2ccc(OC)cc2n1)c1c(N)n(Cc2ccccc2)c(=O)[nH]c1=O	-16%	-1%	-2	-18	12µM*
NC(=O)CC(NC(=O)Cc1ccc(Br)cc1)c1ccc(N2CCC(N3CCCC3)CC2)c([N+](=O)[O-])c1 (stereo not given)	29%	-3%	-1	-2	-16%
O=C(c1ccc2c3n(nc2c1)-c1ccccc1CO3)N1CCOCC1	248%	14µM*	31*	58*	119%
O=C(CNc1cccc2ccccc12)N/N=C/c1ccc[nH]1	9%	9%	-1	26	-3%
Cc1ccc(C(=O)O/N=C(\N)Cc2cccs2)cc1[N+](=O)[O-]	69%	0%	13	11	10µM*
O=C(NC1CCCc2ccccc21)c1ccc([N+](=O)[O-])cc1 (stereo not given)	2%	5%	2	2	6%
Nn1c(SCc2ccc(Br)cc2)nnc1-c1ccccn1	8%	-4%	-3	-6	13%
COc1cc(C(=O)Nc2sc3c(c2C(=O)NCc2ccco2)CCCC3)cc(OC)c1OC	·	5%	3	-12	1.7µM*
Cc1ccc(C2=NNC(C(O)C(O)C(O)C(O)CO)S2)cc1 (stereo not given)	·	4%	25*	56*	97%
Cn1c(-c2ccccc2)cnc1NCc1ccccc1	12%	-4%	11*	·	-5%
CCOC(=O)COc1ccc(S(=O)(=O)NCCC2=CCCCC2)cc1	3%	-12%	-2	18	·
Cc1cc(C)c(C)c(OCc2nc(-c3cccnc3)no2)c1	-6%	-6%	-2	2	20%
NS(=O)(=O)c1ccc(CCNS(=O)(=O)Cc2ccc(Cl)cc2)cc1	10%	1%	3	-2	13µM*
CC(C)(C)C1CCc2c(sc3ncn(N)c(=N)c23)C1 (stereo not given)	5%	2%	13*	40	-29%
Cc1ccc(NS(=O)(=O)c2ccc(NC(=O)c3cccs3)cc2)cc1	8%	6%	-2	-1	?
CS(=O)(=O)c1ccc2nc(NC(=O)c3ccc(Cl)cc3)sc2c1	35%	1%	16*	17	?
O=C(COC(=O)C1CCC1)Nc1ccc(OC(F)F)cc1	9%	-7%	-2	17	25%
CCc1nn(CC(=O)N2CC(C)CC(C)C2)c(=O)c2cccn12 (stereo not given)	19%	-3%	1	-6	48%
COC(=O)Oc1ccc(/C=N/NC(=O)CN(c2ccccc2Cl)S(C)(=O)=O)cc1OC	·	4%	-3	-3	-22%
Cc1c(C)n(Cc2ccccc2)c2ccc(C(=O)NCCCN3CCOCC3)cc12	-19%	6%	-3	-6	32%
SMILES	Pf growth 48h	LmPK inh	CHX counter	Shiga toxin inh	Pf growth 96h
CCC(CC)NC(=O)/C=C/c1ccccc1Cl	44%	-19%	35*	69*	-16%
CC(SC1=NCCN1S(=O)(=O)c1ccc(F)cc1)c1ccccc1 (stereo not given)	?	-4%	1	0	12µM*
CCOc1cc(CNc2cccc3[nH]c(C)nc23)ccc1OC	12µM*	7%	-3	-13	18%
CC(=O)O[C@@H]1[C@H]2[C@@H](C[C@@H](C)[C@@H]3CCC(=O)[C@@]13C)OC(=O)[C@@H]2C	18%	2%	18*	-11	55%
Cc1nnc(N/N=C/c2c(O)n(-c3cccc(C(F)(F)F)c3)c(=O)c3ccccc23)[nH]c1=O	6.6µM*	20%	1	-10	?
Clc1nssc1=Nc1ccccc1	31%	-17%	12	-3	-13%
COCc1nc2sc3c(c2c(=O)[nH]1)CCCC3	6%	-3%	17*	22	18%
CCOc1ccc(C(=O)O[C@H]2[C@H](Cc3ccccc3)NS(=O)(=O)[C@H]3C[C@@H]4C=C[C@]23O4)cc1	2.1µM*	·	·	·	4.7µM*
Cc1ccc(OCCn2ccnc2)c(C)c1	-7%	-1%	5	-5	1%
Fc1ccccc1NC(=S)Nc1ccc(CN2CCOCC2)cc1	144%	-1%	23*	66*	20%
